The text below walks through data of PubChem BioAssay (NCATS).

Values joined by “and” are separate entries in the source; they are usually repeats but may differ in a detail not shown here. Equal values may be shown once. Inconclusive results are not listed. Values without a mark were called inactive. Active and inactive are the calls of the source. Unless noted, the call rests on the fitted dose curve; in most records, active means well fitted curve in the direction sought with a large enough effect; inconclusive means small, poorly fitted or top-dose-only effect, or another doubt; inactive means no such curve, though single readings can be large; an effect the other way counts as inactive or inconclusive.

A short description of assay [1]: qHTS to identify inhibitors of the type 1 interferon - major histocompatibility complex class I in skeletal muscle: primary screen against the NCATS Mechanism Interrogation Plate v5.0 (MIPE) Libary (AID 1347411). Further: nearly all actives have a fitted effect of over 65% in size. Further: potency means the concentration at half of the fitted maximal effect.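 On activity change, negative = inhibition: plate controls were vehicle for no effect and reference inhibitor for full effect.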 The essentials: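 Luminescence from CRISPR HiBit-tagged endogenous HLA-B in human myoblasts reported MHC class I level after 24 h of IFN-beta (4 ng/ml) plus compound. Compounds ran as 11-point 1:3 series, top 46 uM final.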

Assay [2] addresses Calcium and integrin-binding protein 1 (Homo sapiens) (UniProt Q99828). The assay can be described thus: Primary qHTS for Identification of Calcium Integrin Binding Protein 1 (CIB1) Competitor (AID 1508620).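 Further: GST tagged CIB1 binding a fluorescein labelled alphaIIb integrin peptide tracer; top concentration of the series differs between compounds; on the % scale 0 is the no-effect control and ±100 the full control effect.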 A digest of the protocol: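 Fluorescence polarization competition: CIB1-GST (1 uM final) preincubated with compound 15 min at room temperature, then FITC-labeled alphaIIb peptide (100 nM final) added for another 15 min. Polarization read at Ex 480/Em 540.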
For orientation: In qHTS, concentration-response curves come from the screen itself.

The nature of assay [3]: Primary qHTS for small molecule stabilizers of the endoplasmic reticulum resident proteome: Secreted ER Calcium Modulated Protein (SERCaMP) assay (AID 1508630). Further: on the % scale 0 is the no-effect control and ±100 the full control effect. The essentials: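 The SH-SY5Y reporter protocol was run at 3 concentrations up to 38.3 uM (primary) or 11 concentrations (follow-up): 16 h compound, 100 nM thapsigargin for 4 h, then extracellular luciferase luminescence.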

Assay [4] addresses N-terminal Xaa-Pro-Lys N-methyltransferase 1 (Homo sapiens) (UniProt Q9BV86). The assay can be described thus: Confirmatory qHTS for Inhibitors of N-terminal methyltransferase 1 (NTMT1): MTaseGlo Assay (AID 1645874). Further: nearly all actives have a fitted effect of over 65% in size. Further: potency means the concentration at half of the fitted maximal effect.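 On activity change, negative = inhibition: luminescence from SAH made as NTMT1 methylates SPKRIA peptide using SAM; series mostly up to about 100 µM; 0% = DMSO control and -100% = no-enzyme control.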 The essentials:
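Inhibition was derived from luminescence after SAH-to-ATP conversion, scaled between no-enzyme and DMSO wells, then fitted by 4-parameter Hill. Conditions: 125 nM NTMT1, 100 uM SAM, 1 uM SPKRIA, 30 min RT.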

Assay [5] in a line: Primary qHTS for inhibitors of nuclear receptor binding SET domain protein 2 (NSD2) in an isogenic RCH-ACV NSD2 p.E1099K mutant (9B) (AID 1645876). Further: nearly all actives have a fitted effect of over 70% in size. Further: potency means the concentration at half of the fitted maximal effect. On activity change, negative = viability loss: on the % scale 0 is the no-effect control and ±100 the full control effect.
Assay [6] deals with Cytochrome P450 2C9 (Homo sapiens) (UniProt P11712). The assay can be described thus: Cytochrome P450 family 2 subfamily C member 9 (CYP2C9) small molecule antagonists: luciferase biochemical (cell-free) qHTS assay (AID 1645842; active means well fitted curve in the direction sought with a large enough effect in the repeat runs; an effect the other way counts as inactive or inconclusive; further: nearly all actives have a fitted effect of over 55% in size; further: potency means the concentration at half of the fitted maximal effect; on activity change, negative = inhibition: series mostly up to about 57 µM; on the % scale 0 is the no-effect control and ±100 the full control effect). The essentials: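 P450-Glo CYP2C9 system: proluciferin substrate with enzyme in mix containing 0.4% BSA, 10 min at room temperature, then NADPH regeneration solution added and incubated 1 h at 37C. Detection reagent stopped reaction; luminescence read after 20 min as RLU.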
Cytochrome P450 2C9 (Homo sapiens), sequence (P11712 whole entry, looked up): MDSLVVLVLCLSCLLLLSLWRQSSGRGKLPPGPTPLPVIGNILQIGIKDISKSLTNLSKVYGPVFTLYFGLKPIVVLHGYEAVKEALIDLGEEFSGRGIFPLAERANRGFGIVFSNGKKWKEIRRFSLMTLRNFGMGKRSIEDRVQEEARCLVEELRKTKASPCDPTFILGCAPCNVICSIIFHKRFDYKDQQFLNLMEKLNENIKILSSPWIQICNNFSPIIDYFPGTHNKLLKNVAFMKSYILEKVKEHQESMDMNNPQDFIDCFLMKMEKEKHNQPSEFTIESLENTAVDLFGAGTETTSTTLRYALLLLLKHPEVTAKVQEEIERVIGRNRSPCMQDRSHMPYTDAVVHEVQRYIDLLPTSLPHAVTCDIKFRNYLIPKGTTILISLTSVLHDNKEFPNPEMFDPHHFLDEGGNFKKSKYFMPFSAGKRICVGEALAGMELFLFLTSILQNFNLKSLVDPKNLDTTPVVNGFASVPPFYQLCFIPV

Assay [7] is described as follows: Counterscreen qHTS for small molecule stabilizers of the endoplasmic reticulum resident proteome: GLuc-NoTag assay (AID 1508627). Further: potency means the concentration at half of the fitted maximal effect.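 On activity change, negative = inhibition: series mostly up to about 76 µM; 0% = thapsigargin alone and -100% = DMSO vehicle control.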 A digest of the protocol:
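Secreted GLuc lacking the SERCaMP modification is measured in SH-SY5Y cells exposed to compound for 19 h and then to thapsigargin (100 nM, 4 h) to deplete ER calcium; hits retested at 11 concentrations, up to 76.6 uM.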
(Counterscreens check selectivity or assay interference.)

Assay [8] is described as follows: Confirmatory qHTS for small molecule stabilizers of the endoplasmic reticulum resident proteome: Secreted ER Calcium Modulated Protein (SERCaMP) assay (AID 1508628). Further: series mostly up to about 76 µM; on the % scale 0 is the no-effect control and ±100 the full control effect; nearly all actives have a fitted effect of over 40% in size. The essentials: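 Reporter secretion upon ER calcium depletion (100 nM thapsigargin, 4 h, 37C) is measured as medium luminescence with coelenterazine, after 16 h compound pretreatment of SH-SY5Y-GLuc-SERCaMP cells; primary at three concentrations up to 38.3 uM, follow-up at 11 (up to 76.6 uM).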

A short description of assay [9]: Cell Viability qHTS for small molecule stabilizers of the endoplasmic reticulum resident proteome (AID 1508629).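 Further: potency means the concentration at half of the fitted maximal effect; compound exposure about 46 h in total before the viability read.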 Conditions: cell viability counter-screen, 100 nM thapsigargin for final 4 h.
The nature of assay [10]: A High-Content qHTS Against Drug Library for the Identification of Small Molecules that Inhibit DYT1 Early Onset Primary Dystonia-Associated Cell Pathology (AID 1645839; calls by dose curve; further: series mostly up to about 46 µM). The essentials: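 Induced EGFP-delE TorsinA cells are imaged after 48 h of compound treatment. Punctate fusion-protein distribution gives the %pathology value, while nuclei counts flag toxicity. Wild-type EGFP-hTOR1A cells define the normal pattern.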

Calcium and integrin-binding protein 1 (Homo sapiens), sequence (Q99828 whole entry, looked up): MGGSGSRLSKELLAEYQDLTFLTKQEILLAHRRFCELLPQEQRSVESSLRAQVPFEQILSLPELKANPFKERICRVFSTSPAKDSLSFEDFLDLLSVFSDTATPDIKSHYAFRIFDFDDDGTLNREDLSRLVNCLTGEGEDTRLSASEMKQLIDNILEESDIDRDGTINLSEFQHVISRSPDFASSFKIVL
N-terminal Xaa-Pro-Lys N-methyltransferase 1 (Homo sapiens), sequence (Q9BV86 whole entry, looked up): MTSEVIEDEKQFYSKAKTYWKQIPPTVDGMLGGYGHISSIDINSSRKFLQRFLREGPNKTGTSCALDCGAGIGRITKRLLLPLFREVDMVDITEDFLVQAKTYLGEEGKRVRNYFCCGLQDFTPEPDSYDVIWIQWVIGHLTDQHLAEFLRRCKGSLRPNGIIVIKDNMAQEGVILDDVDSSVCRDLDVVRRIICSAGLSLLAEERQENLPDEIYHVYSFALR

As for `Nc1[nH]nc2nnc(-c3c(-c4ccccc4)nn4ccccc34)cc12`, the Potency entry in assay [1], in assay [2] and in assay [3] was “inactive” each time. The Potency in assay [4] is 11.2 µM (active).
With `CCC(=O)NCC[C@@H]1CCc2ccc3c(c21)CCO3`, the Potency result in [1], in [2], in assay [3] and in assay [5] was “inactive” each time.
For `CNC(=O)c1cc(Oc2ccc(NC(=O)Nc3ccc(Cl)c(C(F)(F)F)c3)c(F)c2)ccn1`, the Potency in assay [1] is 23.4 µM (active); in assay [6] it was 9.52 µM (active); in [5], 14.5 µM (active). Also, the Potency result in assay [2] and in [3] was “inactive” throughout.
Turning to `O=C(c1ccc(C(=O)N2CCC(N3CCCC3)CC2)c(Nc2ccccc2)c1)N1CCC(N2CCCC2)CC1`, the Potency entry in assay [1], in assay [2], in assay [3], in assay [6] and in assay [5] was “inactive” in each case.
Regarding `N#Cc1ccc(Oc2ccc3c(c2)COB3O)cc1`, the Potency entry in assay [1], in assay [2] and in assay [3] was “inactive” throughout. In addition, the Potency in assay [5] is 5.9 µM (active).
Take `N[C@@H](CC(=O)N1CCn2c(nnc2C(F)(F)F)C1)Cc1cc(F)c(F)cc1F`: the Potency result in [1], in [2], in [3] and in assay [5] was “inactive” throughout.
Consider `O=C1CCCC(=O)C1C(=O)c1ccc(C(F)(F)F)cc1[N+](=O)[O-]`, for which the Potency entry in assay [1], in assay [2], in [3] and in [5] was “inactive” in each case.
For the molecule `CC[C@H](C=C[C@@H](C)[C@H]1CC[C@H]2[C@@H]3CC=C4C[C@@H](O)CC[C@]4(C)[C@@H]3CC[C@]12C)C(C)C`, the Potency result in [1], in [2], in assay [3] and in assay [5] was “inactive” in each case.
As to `CCn1c(-c2nonc2N)nc2cncc(CNC3CCNCC3)c21`, the Potency result in assay [1], in assay [2], in assay [3] and in [6] was “inactive” throughout. The Potency in assay [5] was 12.9 µM (active).
For `O=C(O)c1nc(=O)[nH]c(=O)[nH]1`, the Potency entry in [1], in assay [2], in assay [3] and in [5] was “inactive” each time.
Regarding `CNc1nc(Nc2ccc(C(=O)N3CCOCC3)cc2OC)ncc1Cl`, the Potency result in [1], in assay [2], in assay [3] and in assay [6] was “inactive” each time.
As for `CC(=O)NCCC(=O)N[C@@H](CCC(N)=O)C(=O)N[C@@H](CO)C(=O)N[C@@H](CCC(N)=O)C(=O)N[C@@H](CCC(N)=O)C(=O)N[C@H](C(=O)N[C@@H](Cc1ccccc1)C(=O)N[C@]1(C)CCCCCCC=CCCC[C@@](C)(C(=O)N[C@@H](CCC(N)=O)C(=O)N[C@@H](CC(N)=O)C(N)=O)NC(=O)[C@H](CC(C)C)NC(=O)[C@H](CC(C)C)NC(=O)[C@@H](CCCNC(=N)N)NC(=O)[C@H](Cc2c[nH]c3ccccc23)NC(=O)[C@H](CC(C)C)NC(=O)[C@H](CC(N)=O)NC1=O)[C@H](C)O`, the Potency result in [1], in [2], in [3] and in assay [5] was “inactive” each time.
As to `C#CCN(C)CC1=Cc2ccccc2Oc2ccccc21`, the Potency result in assay [1], in assay [2], in assay [3] and in assay [5] was “inactive” throughout.
In the case of `CC[C@H](C)n1cc(C)c2c(C(=O)NCc3c(C)cc(C)[nH]c3=O)cc(-c3ccc(N4CCNCC4)nc3)cc21`, the Potency entry in assay [1], in [2] and in assay [3] was “inactive” throughout. Besides, the Potency in assay [5] was 18.6 µM (active).
With `Cc1ccc(C2=Nc3ccc(Cl)cc3OC2)cc1`, the Potency entry in assay [1], in assay [2], in [3] and in [5] was “inactive” throughout.
On to `C=CC(=O)Nc1cccc(Sc2nc(Nc3ccc(N4CCN(C)CC4)cc3)ncc2Cl)c1`, for which the Potency in [1] is 13.1 µM (active); in assay [5], 2.9 µM (active) and 2.95 µM (active). The Potency result in assay [2] and in [3] was “inactive” throughout.
With `CC(C)(F)C[C@H](N[C@@H](c1ccc(-c2ccc(S(C)(=O)=O)cc2)cc1)C(F)(F)F)C(=O)NC1(C#N)CC1`, the Potency entry in assay [1], in [2], in [3] and in [5] was “inactive” each time.
On to `CN1C(=O)C(Cc2c[nH]c3ccccc23)NC1=S` (stereo not drawn), for which the Potency entry in [1], in assay [2], in assay [3] and in assay [5] was “inactive” throughout.
As to `CC(NCCc1ccc(O)cc1)C(O)c1ccc(O)cc1` (stereo not drawn), the Potency result in assay [1], in assay [2], in assay [3] and in assay [5] was “inactive” in each case.
As for `COc1cc2nccc(Oc3ccc(NC(=O)Nc4cc(C)on4)c(Cl)c3)c2cc1OC`, the Potency in [1] was 13.1 µM (active); in [6], 19 µM (active); in assay [5], 649 nM (active) and 3.72 µM (active). Further, the Potency result in assay [2] and in [3] was “inactive” in each case.
With `COc1ccc2nc3cc(Cl)ccc3c(Nc3cc(CN4CCCC4)c(O)c(CN4CCCC4)c3)c2n1`, the Potency in assay [1] is 18.6 µM (active); in assay [5], 2.95 µM (active). In addition, the Potency entry in assay [2] and in assay [3] was “inactive” throughout.
For the molecule `CN1CCN(c2cccc(Nc3nc4c(-c5ccc(S(C)(=O)=O)cc5)cccn4n3)c2)CC1`, the Potency in assay [1] was 5.23 µM (active); in assay [6], 12 µM (active); in [5], 2.06 µM (active) and 5.9 µM (active). The Potency entry in [2] and in assay [3] was “inactive” each time.
In the case of `CN[C@@H](C)[C@H]1[C@H](O)C[C@@]2(C)[C@@H]3CC[C@H]4C(C)(C)[C@@H](NC)CC[C@@]45C[C@@]35CC[C@]12C`, the activity change, negative = inhibition in [1] was 36.7% [at 8.44 µM]. In addition, the Potency entry in assay [2] and in assay [3] was “inactive” throughout. In addition, the activity change, negative = viability loss in assay [5] is 5.77% [at 9.23 µM].
For the molecule `CCCCOCCOc1nc(-c2ccc(C(=O)O)c(F)c2)sc1C`, the Potency result in [1], in [2], in assay [3] and in [5] was “inactive” throughout.
Turning to `O=C(CCCN1CCN(c2ccc(F)cc2)CC1)NC1c2ccccc2CSc2ccccc21` (stereo not drawn), the Potency was 39.8 µM (active) in [7] and 25.1 µM (active) in assay [9]. Also, the Potency result in [8] was “inactive”.
On to `O[C@@H](COc1cccc2ncccc12)CN1CCN(C2c3ccccc3[C@@H]3[C@H](c4ccccc42)C3(F)F)CC1` (stereo partly drawn), for which the Potency result in assay [7] was “inactive”.
Consider `OC[C@H]1O[C@@H](OCCc2ccc(O)cc2)[C@H](O)[C@@H](O)[C@H]1O`, for which the result in assay [10] was inactive.
On to `CCCCC[C@H](O)C=C[C@H]1[C@H](O)CC(=O)[C@H]1CC=CCCCC(=O)O`, for which the outcome in [10] was inactive.
As for `CCNC(=O)c1noc(-c2cc(C(C)C)c(O)cc2O)c1-c1ccc(CN2CCOCC2)cc1`, the Potency entry in assay [4] is “inactive”.
Take `CC(=O)OCC(=O)[C@@]1(O)CC[C@H]2[C@@H]3CCC4=CC(=O)C=C[C@]4(C)[C@@H]3[C@@H](O)C[C@@]21C`: in assay [2], the Potency entry is “inactive”.
The same measure, in the same setting: with `CCCCCCCCCCCCCC(=O)N[C@H](CO)[C@H](O)c1ccc([N+](=O)[O-])cc1` the entry was “inactive”.
On the same count and under the same terms, under `C[C@]12CCC3=C4CCC(=O)C=C4CC[C@@H]3[C@H]1CC[C@@]2(O)CC#N` stands “inactive”; under `O=C1Nc2ccc(I)cc2C1=Cc1cc(Br)c(O)c(Br)c1`, “inactive”.
`CO[C@H]1/C=C\O[C@@]2(C)Oc3c(C)c(O)c4c(O)c(c5c(nc6cc(C)ccn65)c4c3C2=O)NC(=O)C(C)=CC=C[C@H](C)[C@H](O)[C@@H](C)[C@@H](O)[C@@H](C)[C@H](OC(C)=O)[C@H]1C`: in assay [2], the Potency entry was “inactive”.
